Screens (PubChem)
Many of the other results were omitted from the sample, so hits are more common in it than they were.
C diff growth: C. difficile growth inhibitors, primary screen, HTS | Clostridium difficile clinical isolate growth, OD600, 24 h; stronger effect = lower value | growth activity, negative = inhibition, % at 16 µg/mL (by protocol) | 86,000 compounds, 0.25% hits | AID 1259249, 2017;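 active = mean growth activity at or below -80% and every replicate also at or below -80%; inconclusive = mean at or below -80% but some replicate above -80%; inactive = mean growth activity above -80%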;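 note: 0% = DMSO wells and -100% = levofloxacin 16 µg/mL wells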
T cruzi growth-1: T. cruzi intracellular proliferation inhibitors, primary screen, cell-based, beta-gal Tulahuen parasites, NIH3T3 host, luminescence; inhibition, % at 8.34 µM; 77,000 compounds, 5.9% hits; AID 624255, 2012; T. cruzi beta-gal in NIH3T3, GalScreen luminescence, 90 h;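 active = mean inhibition above about 93%, with at least 55% of replicates each passing it, limit read from the data, passing the limit was not always enough; inconclusive = only one of those two conditions holds; inactive = neither condition holds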
T cruzi growth-2: T. cruzi intracellular proliferation inhibitors, confirmation, cell-based, NIH3T3 host, beta-gal parasite, luminescence, cherry-pick; AID 651739, 2012; inhibition, % at 8.35 µM; shares compounds with T cruzi growth-1; 5,600 compounds, 72% hits; T. cruzi beta-gal in NIH3T3, GalScreen luminescence, 90 h;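 active = mean replicate inhibition above about 95% and at least 55% of replicates individually reaching it, limit read from the data; inconclusive = only one of the two criteria is met; inactive = neither criterion is met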
T cruzi growth-3: inhibitors of intracellular T. cruzi replication, confirmation, NIH3T3 host cells, beta-gal parasites, cherry-pick, set 2. inhibition, % at 2.09 µM. shares compounds with T cruzi growth-1. T. cruzi beta-gal in NIH3T3, GalScreen luminescence, 90 h. 5,600 compounds, 21% hits;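 active = mean inhibition above about 95%, with at least 55% of replicates also reaching it, limit read from the data; inconclusive = meets just one of the two conditions; inactive = meets neither condition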;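 note: plate controls were neutral control median for no effect and positive control median for full effect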
NIH3T3 tox: cytotoxicity in mouse NIH/3T3 fibroblasts, confirmation, cytotoxicity control for T. cruzi proliferation inhibitor project, cell-based, cherry-pick, single point; NIH/3T3 viability, CellTiter-Glo ATP luminescence, 90 h; 5,600 compounds, 14% hits; shares compounds with T cruzi growth-1; cytotoxicity (signal decrease), % at 8.35 µM; AID 651742, 2012;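 active = mean signal decrease across replicates above about 35% based on untreated-well scatter, with enough replicates individually passing, limit read from the data; inconclusive = no rule stated though some were filed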;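 note: 0% = median of neutral control wells and 100% = median of positive control wells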
3T3 cytotox 2: NIH/3T3 fibroblast cytotoxicity, confirmation, cytotoxicity control, cell-based, cherry-pick, single point, set 2; NIH/3T3 viability, CellTiter-Glo ATP luminescence, 90 h; inhibition, % at 24.9 µM; shares compounds with T cruzi growth-1; 5,600 compounds, 56% hits;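 active = mean loss of cell viability signal at or above a set limit, and enough replicates individually reaching it; inconclusive = meets only the mean limit or only the replicate share; inactive = meets neither condition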;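 note: 0% = median of neutral control wells and 100% = median of positive control wells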
* hit, by the source's call; ? = inconclusive; nt = no result given.

SMILES	C diff growth	T cruzi growth-1	T cruzi growth-2	T cruzi growth-3	NIH3T3 tox	3T3 cytotox 2
O=C(Nc1ccccc1F)N1CCCCN2[C@H](C1)[C@@H](c1ccc(C#Cc3cccnc3)cc1)[C@@H]2CO	3	104*	106*	39	26	65*
C[C@H](CO)N1C[C@H](C)[C@@H](CN(C)S(=O)(=O)c2ccc(Cl)cc2)Oc2c(NC(=O)Nc3cccc4ccccc34)cccc2C1=O	-7	66	nt	nt	nt	nt
COc1ccc(CN(C)C[C@H]2Oc3ccc(N(C)C)cc3CC(=O)N([C@@H](C)CO)C[C@H]2C)cc1	-3	nt	nt	nt	nt	nt
C[C@@H]1CCCCO[C@H](CN(C)S(=O)(=O)c2cccs2)[C@H](C)CN([C@@H](C)CO)C(=O)c2cc(NC(=O)NC3CCCCC3)ccc2O1	7	100*	105*	35	-4	5
C[C@@H]1CN([C@@H](C)CO)C(=O)Cc2cc(NC(=O)C3CCCCC3)ccc2O[C@@H]1CN(C)Cc1ccc(Cl)c(Cl)c1	-1	84	nt	nt	nt	nt
COc1ccc2c3c([nH]c2c1)[C@@H](CO)N(C)CC31CCN(C(=O)CN(C)C)CC1	-1	nt	nt	nt	nt	nt
COc1ccc(NC(=O)Nc2ccc3c(c2)[C@H]2C[C@H](CC(=O)NCCc4ccccc4)O[C@H](CO)[C@H]2O3)cc1	28	149*	109*	73	-20	-30
C[C@@H]1CN([C@@H](C)CO)C(=O)CCCn2cc(nn2)CO[C@@H]1CN(C)C(=O)Nc1ccccc1F	-3	74	nt	nt	nt	nt
C[C@H](CO)N1C[C@H](C)[C@@H](CN(C)C(=O)Nc2cccc(F)c2)Oc2cc(/C=C/c3ccccc3)ccc2S1(=O)=O	8	121*	99*	114*	13	35*
C[C@H](CO)N1C[C@H](C)[C@@H](CN(C)Cc2ccncc2)Oc2cc(-c3ccccc3)ccc2S1(=O)=O	nt	61	nt	nt	nt	nt
COc1ccccc1CNC(=O)C[C@H]1C[C@@H]2c3cc(NC(=O)CC4CC4)ccc3O[C@@H]2[C@H](CO)O1	1	-20	nt	nt	nt	nt
Cc1ccc(S(=O)(=O)N(C)C[C@@H]2Oc3c(NS(=O)(=O)c4ccccc4)cccc3C(=O)N([C@H](C)CO)C[C@@H]2C)cc1	-17	63	nt	nt	nt	nt
COc1ccc(CN(C)C[C@H]2Oc3ccc(NS(=O)(=O)c4ccc(Cl)cc4)cc3CC(=O)N([C@H](C)CO)C[C@@H]2C)cc1	-14	nt	nt	nt	nt	nt
C[C@H](CO)N1C[C@H](C)[C@H](CN(C)CC2CC2)OCCCC[C@H](C)Oc2ccc(NC(=O)Cc3ccccc3)cc2C1=O	-2	74	nt	nt	nt	nt
C[C@@H]1CCCCO[C@H](CN(C)C(=O)Nc2cccc3ccccc23)[C@H](C)CN([C@@H](C)CO)C(=O)c2cc(NC(=O)Nc3ccc(F)cc3)ccc2O1	7	101*	112*	60	-14	-11
CCN1[C@H](C(=O)N(C)C)[C@@H](CO)[C@@H]2Cn3c(ccc(-c4ccccc4OC)c3=O)[C@@H]21	0	69	nt	nt	nt	nt
C[C@@H]1CN([C@H](C)CO)S(=O)(=O)c2ccc(-c3ccncc3)cc2O[C@H]1CN(C)S(C)(=O)=O	0	45	nt	nt	nt	nt
C[C@@H](NC(=O)C[C@H]1CC[C@H]2[C@@H](COC[C@H](O)CN2Cc2ccc(C(F)(F)F)cc2)O1)c1ccccc1	2	73	nt	nt	nt	nt
CCC(=O)N(C)C[C@@H]1Oc2cc(C#CC3CCCCC3)ccc2S(=O)(=O)N([C@H](C)CO)C[C@@H]1C	-1	110*	95*	84	12	104*
Cc1ccc(-c2ccc([C@@H]3[C@H](CO)N4CCCCN(C(=O)Nc5ccccc5)C[C@@H]34)cc2)cc1	-92*	?	105*	106*	120*	105*
N#C[C@H]1[C@@H](c2ccc(C#Cc3cccc(F)c3)cc2)[C@@H](CO)N1C(=O)C1CC1	13	85	nt	nt	nt	nt
O=C(NCC[C@@H]1CC[C@H](NC(=O)c2cnccn2)[C@H](CO)O1)c1ccc2c(c1)OCO2	4	nt	nt	nt	nt	nt
CCCNC(=O)N1[C@H](C#N)[C@H](c2ccc(-c3cccc(OC)c3)cc2)[C@@H]1CO	14	99*	90	112*	-28	40*
C[C@H]1CN([C@@H](C)CO)S(=O)(=O)c2ccc(/C=C/c3ccccc3)cc2O[C@H]1CN(C)C(=O)NC1CCCCC1	-12	128*	101*	89	-1	49*
Cc1ccc(-c2ccc3c(c2)O[C@H](CN(C)Cc2cccnc2)[C@@H](C)CN([C@H](C)CO)S3(=O)=O)cc1	3	119*	99*	112*	80*	92*
SMILES	C diff growth	T cruzi growth-1	T cruzi growth-2	T cruzi growth-3	NIH3T3 tox	3T3 cytotox 2
CC(C)NC(=O)Nc1ccc2c(c1)C(=O)N([C@H](C)CO)C[C@H](C)[C@@H](CN(C)C(=O)Nc1ccc(C(F)(F)F)cc1)OCCCC[C@@H](C)O2	-1	46	nt	nt	nt	nt
C[C@@H]1CN([C@@H](C)CO)C(=O)c2cc(NC(=O)c3ccncc3)ccc2O[C@@H](C)CCCCO[C@H]1CN(C)C(=O)c1ccccc1	0	-36	nt	nt	nt	nt
COc1ccc(S(=O)(=O)N(C)C[C@H]2Oc3ccc(NS(C)(=O)=O)cc3C(=O)N([C@H](C)CO)C[C@@H]2C)cc1	-1	-8	nt	nt	nt	nt
C[C@H](CO)N1C[C@H](C)[C@@H](CN(C)S(C)(=O)=O)Oc2cc(C#CC3CCCC3)ccc2S1(=O)=O	nt	123*	102*	36	20	66*
N#C[C@@H]1[C@H](c2ccc(-c3cccc(F)c3)cc2)[C@@H](CO)N1c1nc(-c2ccccc2)cs1	-2	nt	nt	nt	nt	nt
O=C(Cc1ccccn1)NCC[C@@H]1CC[C@@H](NS(=O)(=O)c2ccccc2)[C@@H](CO)O1	-2	7	nt	nt	nt	nt
COCc1cn(CC[C@@H]2CC[C@H](NC(=O)CCN3CCCCC3)[C@H](CO)O2)nn1	-4	-7	nt	nt	nt	nt
C[C@@H]1CN([C@H](C)CO)C(=O)c2cccc(NC(=O)c3ccncc3)c2O[C@H]1CN(C)C(=O)Nc1cccc2ccccc12	-2	-43	nt	nt	nt	nt
